# Shown are actives, neighbours in structure and some others; about 1.3% of the full set was active somewhere.
# EPAC2 antag = blocks human EPAC2 exchange factor; Q8WZA2; EPAC2 GEF exchange of Rap1B-BODIPY-GDP, fluorescence; Potency, µM (series often up to 114 µM), for the others: at the highest dose activity, negative = inhibition, actives largely listed as inhibitors; 360,000 compounds, 0.18% hits; AID 720708; also: % is scaled to controls: 0 for no effect and ±100 for the full control effect; nearly all actives have a fitted effect of over 45% in size
# EPAC1 antag = EPAC1 (human) antagonism | O95398 | EPAC1 GEF assay, Rap1b-BODIPY-GDP exchange fluorescence | Potency, µM (highest dose often 115 µM), inactives show at the top dose activity change, negative = inhibition, most hits filed as inhibitors | 360,000 compounds, 0.14% hits;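 also: plate controls were vehicle for no effect and positive control for full effect; nearly all actives have a fitted effect of over 50% in size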
# RGS4 inh = inhibitors of human regulator of G protein signaling 4; P49798; Transcreener GDP fluorescence polarization, RGS4-accelerated GTP hydrolysis; Potency, µM (titrated, usually from 114 µM), for the others: at the top dose activity change, negative = inhibition, hits mostly inhibitors; 390,000 compounds, 0.039% hits; also: % is scaled to controls: 0 for no effect and ±100 for the full control effect; nearly all actives have a fitted effect of over 75% in size
#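 MLSMR compounds (23 nl, pin-transferred) preincubated 10 min at room temperature with a 500nM (2x) first reagent, then RGS4 at 900nM (2x) plus Transcreener GDP mix added; fluorescence polarization (620/688 nm) read before and after 90 min at 30 °C.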
# EPAC2 ag = agonists of human EPAC2 (RAPGEF4); EPAC2 activation, biochemical qHTS; response scale: 100% = 6.5 mM cAMP response; Q8WZA2; AID 720711; 360,000 compounds, 0.079% hits; Potency, µM (top dose mostly 154 µM), without a hit: at the top dose activation, hits mostly activators; also: nearly all actives have a fitted effect of over 50% in size
#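 In this primary screen, activation is scored as increased exchange of BODIPY-GDP from Rap1B by 100 nM EPAC2, with 50 uM GDP as competitor. Signal is normalized to the 6.5 mM cAMP agonist control.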
# BRCA1 expr up = activators of BRCA1 expression; MCF7-BRCA1-FFLuc reporter, luminescence, 48 h; response scale: scaled: vehicle 0%, 10 µM genistein 100%; Potency, µM (top dose mostly 46.1 µM), inactives show at the highest dose activation, actives largely listed as activators; 380,000 compounds, 1.1% hits; also: nearly all actives have a fitted effect of over 80% in size
#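 MCF7 cells carrying a BRCA1-firefly luciferase reporter (2000 cells/well, phenol-red free MEM) were attached for 2 h at 37 °C, then given compounds for 48 h. Luminescence was read 15 min after luciferase reagent; activity normalized to genistein (10 microM) and DMSO.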
# EPAC1 ag = EPAC1 (human) agonism. O95398. 360,000 compounds, 0.073% hits. EPAC1 agonist qHTS, biochemical assay; response scale: 100% = response to 6.5 mM cAMP. Potency, µM (top dose mostly 154 µM), for inactives: at the top dose activation, usual class: activators; also: nearly all actives have a fitted effect of over 60% in size
#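 Nucleotide exchange by EPAC1 (100 nM) on Rap1B–BODIPY-GDP (250 nM) in the presence of 50 uM GDP is tracked fluorescently at 480/540 nm over 30 min. Signals are normalized to a 6.5 mM cAMP control.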
# The depositor's hits bear a star; ? = inconclusive; / = no result given; ! = not confirmed by another sample; [ ] = another dose, or the depositor's remark. Calls follow the shape of the dose curve; as a rule, active = well fitted curve in the direction sought with a large enough effect; inconclusive = small, poorly fitted or top-dose-only effect, or another doubt; inactive = no such curve, though single readings can be large; an effect the other way counts as inactive or inconclusive. Potency is read from the fitted curve at half-maximal effect.
SMILES,EPAC2 antag,EPAC1 antag,RGS4 inh,EPAC2 ag,BRCA1 expr up,EPAC1 ag
Cc1cc(OC(=O)c2ccc(Cl)cc2Cl)c([N+](=O)[O-])c(=O)[nH]1,-2%,1%,-9%,7%,0%,1%
COc1ccc(Cc2c(-c3ccc(F)cc3)nc3ccc(Br)cn23)c(C)c1,-2%,-14%,/,5%,8.9µM*,-9%
S=C(NCCc1ccccc1)N1CCc2ccccc2C1,-14%,10%,-21%,10%,10µM*,7%
CN(/N=C/c1ccc2c(c1)OCO2)c1ccccc1,-1%,0%,-20%,1%,7.1µM*,17%
Cc1cccc(CC(=O)NCC2CCCCC2)c1,-5%,-4%,-7%,1%,10µM*,-6%
CN(C)c1ccc(Cc2cc3c(O)ccc(O)c3cc(Cc3ccc(N(C)C)cc3)c2=O)cc1,-5%,50µM*,?,10%,20%,9%
N/C(=N\OC(=O)COc1ccc2ccccc2c1Br)c1ccccn1,8%,-12%,-17%,7%,10µM*,3%
O=C(Cc1ccc(Cl)cc1)Nc1cc(Cl)ccn1,3%,-4%,1%,10%,7.1µM*,9%
Cc1ccccc1COC(=O)CCCC1=NS(=O)(=O)c2ccccc2N1,-8%,-12%,-24%[11.4 µM],-6%,0%,-1%
Cc1ccc(OCCC(=O)OCC(=O)Nc2cc(C)nn2-c2ccccc2)cc1,-3%,-22%,-20%,1%,-4%,3%
Oc1oc(-c2ccccc2)nc1C=NCc1ccccc1,0%,-6%,5%,24%,10µM*,16%
COc1ccc(/C=N/NC(=O)c2[nH]c3ccc(Cl)cc3c2-c2ccccc2)c(C(=O)O)c1OC,3%,-16%,-20%,-2%,-90%,-4%
COCCNc1nnc(Cc2ccccc2)c(=O)[nH]1,15%,-20%,35%[56.9 µM],1%,-1%,14%
COc1ccc(NC(=O)CN2C(=O)CCc3cc(S(=O)(=O)N4CCOCC4)ccc32)c(OC)c1,/,/,2%,/,15%,/
CCOC(=O)C1CCCN(C(=O)CC(C)c2ccccc2)C1 (configuration not stated),1%,5%,20%,8%,13µM*,9%
COc1ccc(NC(=O)Cc2csc(COc3cccc(C)c3)n2)cc1OC,/,/,22%,/,/,/
Cc1ccc(-c2cc(C(F)F)n3ncc(C(=O)N4CCCc5ccccc54)c3n2)cc1,5%,8%,9%,-2%,-31%,0%
N/C(=N\OC(=O)/C=C/c1ccccc1Cl)c1ccccn1,8%,6%,-4%[11.4 µM],8%,-18%,-2%
NS(=O)(=O)c1ccc(NCCCn2ccnc2)c([N+](=O)[O-])c1,2%,11%,14%,9%,11%,5%
Cc1cc(C)cc(NC(=O)c2sc3nc(C)cc(C)c3c2N)c1,1%,6%,-16%,-3%,4µM*,5%
Cc1cc(C)nc(Nc2ccc(C(=O)O)cc2)n1,5%,7%,22%,11%,2.8µM*,10%
Cc1ccc(C)c(CN2C(=O)COc3ccc(C(=O)c4ccccc4C(=O)O)cc32)c1,-5%,-5%,-11%,6%,-6%,11%
COc1cccc(-n2cnc3scc(-c4cccs4)c3c2=O)c1,-15%,-1%,-25%,6%,-9%,12%
Fc1ccccc1COc1ccc(/C=N/n2cnnc2)cc1,-7%,-4%,8%,1%,10µM*,1%
CN(Cc1ccccc1)C(=O)CN1CCN(S(=O)(=O)c2ccc(Cl)c(Cl)c2)CC1,-28%,-2%,10%,11%,-18%,11%
SMILES,EPAC2 antag,EPAC1 antag,RGS4 inh,EPAC2 ag,BRCA1 expr up,EPAC1 ag
COc1cc(Cl)cc(C(c2c(C(=O)O)[nH]c3ccccc23)c2c(C(=O)O)[nH]c3ccccc23)c1O,-4%,-22%,-29%,2%,-15%,-1%
COc1ccccc1-n1cc2ccc([N+](=O)[O-])cc2n1,2%,-8%,24%,2%,19%,9%
Cc1ccccc1NC(=O)N1CCCN(c2ccc(C#N)cn2)CC1,3%,-12%,8%,2%,-4%,10%
COc1ccc(-n2c(C)cc(C(=O)CCl)c2C)cc1,7.9µM*,-30%,-28%,11%,-74%,8%
O=c1[nH]c(COc2ccc(Br)cc2Cl)nc2ccccc12,3%,-8%,9%,-1%,4µM*,-15%
O=C(NCCCN1CCCC1=O)c1cc2c(s1)CCCCC2,7%,6%,-13%,-2%,11µM*,14%
O=C(CCNC(=O)c1ccccc1Cl)NCCCSc1ccccc1,-8%,3%,22%,4%,2%,-18%
CCCCOc1ccc(CSc2n[nH]c(C)n2)cc1,2%,0%,2%,-1%,58%,-3%
CCCn1cnc2c(SCCc3ccccc3)nc(N)nc21,21%,-2%,3%,6%,13µM*,5%
O=C1C=C(c2ccccc2)C(c2ccccc2)C1 (configuration not stated),35µM*,-2%,2%,5%,-24%,14%
O=C1CC(Nc2ccc(N3CCOCC3)cc2)C(=O)N1c1cccc(C(F)(F)F)c1 (configuration not stated),-7%,?,-41%,5%,0%,-6%
Cc1ccc(F)c(C2=CC(=O)C[C@H](c3ccc(F)cc3)C2)c1,5%,-4%,17%,?,0%,-3%
COc1ccccc1N1C(=O)S/C(=C\c2cc(C)n(C)c2C)C1=O,-24%,-15%,-6%,-18%,5.6µM*,-106%
O=C(Nc1ccccc1)N1CC=C(c2ccc(F)cc2)CC1,-4%,-3%,13%,12%,4µM*,11%
Cc1cc(NS(=O)(=O)c2ccc(NC(=O)Nc3cccc(Cl)c3)cc2)no1,-1%,2%,14%,-9%,1%,-3%
Cn1cccc1C(=O)C(=O)Nc1ccccc1C(F)(F)F,3%,-7%,8%,7%,3%,-5%
O=C1c2ccccc2C(c2nnnn2Cc2ccccc2)N1Cc1ccc(F)cc1 (configuration not stated),6%,-5%,/,1%,10%,-2%
CN(C)CCCNC(=S)N(CCCN(C)C)Cc1cc2cc3c(cc2[nH]c1=O)OCO3,6%,-11%,-12%,0%,-5%,6%
CN(C)c1ccc(N=Nc2cccc(F)c2)cc1,-24%,-6%,26%,4%,1.6µM*,6%

# From PubChem
